Assay results as given in the supplement of paper PMC6555819.

Key:
Assay in all cases: PBM binding z-score (relative to random genomic background probes); higher = stronger binding; sequences stand for … in GC…GCGATTGACAGCGTAGAATGAAGG
[1] = system: FXR:RXRa (NR concentration 270 nM, RXRa partner concentration 90 nM)
How it was run: (§1)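 The probes on custom Agilent 4×180K protein-binding microarrays were double-stranded, with 34-nt variable regions bearing direct-repeat seeds, single-nucleotide variants, half-site ablations and random human genomic background sequences. Incubation lasted 1 h with ligand-free nuclear receptor dimers in PBS pH 7.4, 2% milk, 0.02% Triton X-100, 1 mM DTT, 0.2 mg/mL BSA and 0.4 mg/ml salmon testes DNA. Antibodies against each partner (one per run) detected bound dimers, and fluorescence scans were regression-normalized. Binding z-scores take the random background probes as reference.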

[2] = system: LXRa:RXRa (NR concentration 270 nM, RXRa partner concentration 90 nM)
How it was run: as §1

[3] = system: LXRa homodimer (NR concentration 270 nM)
How it was run: as §1

[4] = system: LXRb:RXRa (NR concentration 270 nM, RXRa partner concentration 90 nM)
How it was run: as §1

[5] = system: LXRb homodimer (NR concentration 270 nM)
How it was run: as §1

[6] = system: PPARa:RXRa (NR concentration 270 nM, RXRa partner concentration 90 nM)
How it was run: as §1

[7] = system: PPARg:RXRa (NR concentration 180 nM, RXRa partner concentration 90 nM)
How it was run: as §1

[8] = system: PPARg:RXRa 270nM:90nM, anti-RXR (NR concentration 270 nM, RXRa partner concentration 90 nM)
How it was run: as §1

[9] = system: PPARg:RXRa 30nM:10nM, anti-RXR (NR concentration 30 nM, RXRa partner concentration 10 nM)
How it was run: as §1

[10] = system: PPARg:RXRa 90nM:30nM, anti-RXR (NR concentration 90 nM, RXRa partner concentration 30 nM)
How it was run: as §1

Sequence	PBM binding z-score [1]	PBM binding z-score [2]	PBM binding z-score [3]	PBM binding z-score [4]	PBM binding z-score [5]	PBM binding z-score [6]	PBM binding z-score [7]	PBM binding z-score [8]	PBM binding z-score [9]	PBM binding z-score [10]
CGTCCAAGGTGATAGGAGGTCAGTGAAGACAGAT	1.74	2.85	0.6	1.86	-0.299	2.71	1.06	1.49	0.0813	0.512
TCTCGGAGGACGCGAAAGGTCAGAGCTCGACATC	2.41	3.21	1.27	2.37	-0.501	3.2	1.67	3.46	2.47	3.21
TCTGCTAGGTCAACGATGGTCAACTAATCTGCTA	3.62	3.21	0.113	2.15	0.0398	3.3	2.54	3.18	1.79	2.6
GAAACAGGGTCAAGGCCAGAGTACGCGTATTGAT	7.06	4.18	-0.0634	3.92	-0.239	6.22	6.82	6.19	3.1	5.15
ACTAGCAGGCCACGGGTCACTCAAGATTAGTCCG	0.933	1.15	-0.0855	1.3	-0.734	2.7	3.18	3.72	1.75	3.53
CCGGCTGGGGCAGAAAGGTTACCATACCATCCGG	0.0889	0.439	-0.422	0.64	-1.29	1.61	0.79	1.64	-0.158	1.06
ATACCAAGGTGATCGTGAGGACGTTGATACTAAC	0.587	0.135	-0.00187	0.0444	-0.331	-0.0562	0.622	0.0338	-0.0535	-0.287
AAATGTAGGTTACATCCGGGTCATTCAGGCTATG	2.37	4.34	1.56	2.86	0.424	4.62	6.92	5.78	2.95	5.22
CCTTACGGGTCACTCCTGGTTATAGCATCGGAGT	4.24	5.52	-0.0362	3.01	0.134	4.2	2.76	3.54	0.987	2.25
TTACCAAGGTGAAAGCTCGTTGATGCACGCCTTG	0.225	-0.099	-0.701	-0.367	-1.12	1.29	0.87	1.43	0.448	0.792
CAAACTAGGTCACCGGAGGGTCAAAGTCCGCATG	5.69	5.1	1.95	4.16	0.645	5.86	8.8	7.65	4.96	7.5
CCGCCTGGGGCATAAGGTTACCATAAGCCAGCCC	0.396	2.13	-0.0987	0.843	-1.3	1.3	0.507	0.996	-0.661	0.461
TATACAGGGTCAAAGCCCAGAGTACGAATGTCGA	7.38	5.88	2.47	4.7	2.15	5.93	6.29	5.96	2.69	4.51
CGTCCAAGGTCATAGGAGGTGAGTGAAGACAGAT	7.28	5.61	1.23	4.25	0.462	5.79	4.94	5.08	1.98	3.99
GGAACGAGGGAAAGTTGATAGCAGAGTTTGATGG	-0.31	-0.575	-0.354	-0.799	-0.711	-0.252	0.626	0.9	0.276	0.845
CCTATTAGTAGACCATAAGGGCAACCGAAGCTCG	0.44	0.377	0.422	0.468	0.364	0.752	0.777	1.21	0.45	0.915
TGAATGAGGTTAAAAGATCAGGGAACGTTGCAAA	2.41	2.05	-0.107	1.55	-0.114	3.8	2.57	3.45	1.49	2.53
CCAGACAGGTGAGAAGGTACCTCAGCCTCGATTA	-0.184	-0.333	-0.205	-0.357	-0.562	0.192	0.408	0.244	-0.397	-0.0819

Sequence	PBM binding z-score [1]	PBM binding z-score [2]	PBM binding z-score [3]	PBM binding z-score [4]	PBM binding z-score [5]	PBM binding z-score [6]	PBM binding z-score [7]	PBM binding z-score [8]	PBM binding z-score [9]	PBM binding z-score [10]
ACTAGTTGGTCAGCTGAGGTCCCACACAATTCGG	0.639	-0.375	-0.16	-0.219	0.179	-0.1	0.275	-0.102	-0.52	-0.3
GGAACGACGGCAAAGTTGATAGCATCTGTCGACG	-0.522	-0.556	-0.557	-0.755	-0.926	0.00733	1.01	1.58	0.147	1.28
CTCGAAAGGTCGTGCTCAGGTGAGAATACCAAAC	5.2	3.74	0.081	3.51	0.321	4.86	2.81	3.77	1.19	2.44
CCTAGCAGGCCAATATGGGTCACTCAAGGCTTGA	0.719	2.76	-0.00824	1.41	-0.863	3.05	1.57	1.86	0.00421	1.15
AGTTACGGGTCAACGAGGTTATAGCACGCGTATA	6.05	5.15	0.781	4.47	0.793	5.63	5.57	5.55	2.17	4.38
ACTCAGAGGACAAAGGTCAGAGCTACGCCAGTGA	4.51	4.87	1.72	3.52	0.532	5.3	7.56	7.42	5.13	7.46
AGAACGAGGACACGCTGAGTTGATAGCAGAGTAG	0.477	-0.638	-0.296	-0.945	-0.622	-0.44	0.748	-0.466	0.251	-0.327
ATTGAAAGGTCGAAGGTGAGTATACCCACCCGAA	4.77	3.47	0.632	2.97	0.961	4.74	5.11	5.53	2.82	5.09
TCAGACAGGCGAAGGTAACTCAGGTACGCAGTCG	0.672	1.16	-0.549	0.255	-0.893	0.184	0.517	1.53	3.02	2.41
CCTTACGGGTCACTCCAGGTTATTGCATCGGAGT	5	7.62	2.75	5.48	0.61	4.32	3.25	3.54	1.08	2.44
CCTTACGGGTGACGAGGTTATAGCACGACGAGCG	0.791	0.766	-0.00764	0.572	-0.569	2.24	1.89	1.82	-0.0114	1.22
CGTCCAAGGTCAAAGGTCAGTGAGGAGATGACGG	8.06	7.01	4.05	6.21	1.86	7.08	10.8	8.98	8.09	9.57
CCTGCTAGGTCAATGGTCAGCTTAAGCAGCTCGC	3.08	2.28	-0.0012	1.51	-0.1	3.13	4.41	5.21	2.37	4.79
TCTATTATTTGAAGGGCAACCGACGAGTCCGTTT	1.12	1.55	1.32	1.35	0.721	1.29	0.336	2.22	4.08	3.41
CTTTACGGGTCACTCCAGGTTATAGCATCGGAGT	5.38	7.71	3.92	5.61	1.09	4.97	4.47	4.7	1.86	3.42
TCATATAGGTAACTGCTAGGTGAAAGTCCGATCT	1.07	1.19	0.0877	0.852	-0.244	1.75	1.11	2.52	3.76	3.29
CCTCGTAGGACAGAAGGTCAGAGCTGTCCGCTTT	1.05	1.85	0.197	1.35	-0.387	2.11	-0.00358	1.14	-0.551	0.426
CGTCCAAGGTCAGCAGGTCAGTTAAAGCGACGTG	6.18	4.17	0.53	3.54	-0.0511	4.97	4.14	4.73	1.44	3.28
